Results taken from PubChem BioAssay (NCATS).
Results filed as inconclusive are left out. Calls of active or inactive are those of the source. Calls come from the whole dose curve; as a rule, active = well fitted cell-killing curve with a large enough effect; inconclusive = small, poorly fitted or top-dose-only effect, or effect the other way; inactive = flat fitted curve, though single readings scatter.

Key:
Assay in all cases: Primary qHTS to identify gynecologic anti-cancer compounds using libraries of approved drugs and bioactive compounds (AID 1345084); note: nearly all actives have a fitted effect of over 55% in size
Conditions in all cases: Gynecologic cancer cell panel viability, ATPlite luminescence, 48 h; series mostly up to 57.5 µM
OV90 = test system: OV90
Procedure, shortened: (§1)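 Cell viability after 48 h drug treatment, ATPlite luminescence readout; five doses.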

PA-1 = test system: PA-1
Procedure, shortened: as §1

SKOV3 = test system: SKOV3
Procedure, shortened: as §1

Tov-21-G = test system: Tov-21-G
Procedure, shortened: as §1

Tov112D = test system: Tov112D
Procedure, shortened: as §1
% is set by controls: 0 for no effect and ±100 for the full control effect.

Cc1cc(-c2cc(OC(=O)c3ccccc3)ccc2Cl)cc2nnc(Nc3ccc(OCCN4CCCC4)cc3)nc12
inactive: Potency (OV90) | Potency (PA-1) | Potency (SKOV3) | Potency (Tov-21-G) | Potency (Tov112D)

C[C@@H](O[C@H]1OCCN(Cc2nn(P(=O)(O)O)c(=O)[nH]2)[C@H]1c1ccc(F)cc1)c1cc(C(F)(F)F)cc(C(F)(F)F)c1
inactive: Potency (OV90) | Potency (PA-1) | Potency (SKOV3) | Potency (Tov-21-G) | Potency (Tov112D)

Cc1ccc(-c2c(C(=O)CCl)n(CCCO)c3ncnc(N)c23)cc1
inactive: Potency (OV90) | Potency (PA-1) | Potency (SKOV3) | Potency (Tov-21-G) | Potency (Tov112D)

COC(=O)/C=C/C=C/C(=O)OC1C=C2COC(=O)C2(O)C2(C)CCCC(C)(C)C12 (stereo not given)
inactive: Potency (OV90) | Potency (PA-1) | Potency (SKOV3) | Potency (Tov-21-G) | Potency (Tov112D)

O=C(C(Cc1cccc(C(F)(F)F)c1)NS(=O)(=O)c1cc(F)c2c(c1)CCNC2)N1CCCC1 (stereo not given)
inactive: Potency (OV90) | Potency (PA-1) | Potency (SKOV3) | Potency (Tov-21-G) | Potency (Tov112D)

C[C@H]1CC[C@@]2(OC1)O[C@H]1CC3[C@@H]4CC[C@@H]5C[C@@H](O[C@@H]6O[C@H](CO)[C@@H](O[C@@H]7O[C@H](CO[C@@H]8OC[C@@H](O)[C@H](O)[C@H]8O)[C@@H](O[C@@H]8O[C@H](CO)[C@H](O)[C@H](O)[C@H]8O)[C@H](O)[C@H]7O)[C@H](O)[C@H]6O)CC[C@]5(C)C4CC[C@]3(C)[C@H]1[C@@H]2C (stereo not given in full)
inactive: activity change, negative = cytotoxicity (OV90) -9.4% [at 11.6 µM] | activity change, negative = cytotoxicity (PA-1) -0.202% [at 11.6 µM] | activity change, negative = cytotoxicity (SKOV3) 11% [at 11.6 µM] | activity change, negative = cytotoxicity (Tov-21-G) -1.12% [at 11.6 µM] | activity change, negative = cytotoxicity (Tov112D) 3.54% [at 11.6 µM]

CCOC(=O)N1CCC(N2CCC[C@@H](NC(=O)c3ccccc3C)C2)CC1
inactive: Potency (OV90) | Potency (PA-1) | Potency (SKOV3) | Potency (Tov-21-G) | Potency (Tov112D)

C=C(C)C(=O)O[C@H]1[C@H]2C(=C)C(=O)O[C@@H]2/C=C(\CO)CC/C=C(/C=O)[C@@H]1O
inactive: Potency (OV90) | Potency (PA-1) | Potency (SKOV3) | Potency (Tov-21-G) | Potency (Tov112D)

NS(=O)(=O)c1ccc(N2N=C(c3ccccc3)CC2c2ccccc2)cc1 (stereo not given)
inactive: Potency (OV90) | Potency (PA-1) | Potency (SKOV3) | Potency (Tov-21-G) | Potency (Tov112D)

CCOC(=O)c1cnn(-c2ccccc2)c1NC(=O)c1cc2nc(-c3ccco3)cc(C(F)(F)Cl)n2n1
inactive: Potency (OV90) | Potency (PA-1) | Potency (SKOV3) | Potency (Tov-21-G) | Potency (Tov112D)

COc1cccc(N2CCN(C3=Nc4c(F)cccc4[C@H](CC(=O)O)N3c3cc(C(F)(F)F)ccc3OC)CC2)c1
inactive: Potency (OV90) | Potency (PA-1) | Potency (SKOV3) | Potency (Tov-21-G) | Potency (Tov112D)

CCOc1ccc(S(=O)(=O)N2CCCCCC2)c2ccccc12
inactive: Potency (OV90) | Potency (PA-1) | Potency (SKOV3) | Potency (Tov-21-G) | Potency (Tov112D)

CCc1ccccc1OC[C@@H](O)CN[C@H]1CCCc2ccccc21
inactive: Potency (OV90) | Potency (PA-1) | Potency (SKOV3) | Potency (Tov-21-G) | Potency (Tov112D)

CCOc1ccc(CCNC(=O)c2cc3sc(Cl)cc3n2C)cc1OCC
inactive: Potency (OV90) | Potency (PA-1) | Potency (SKOV3) | Potency (Tov-21-G) | Potency (Tov112D)

C=C1C(OC2OC(CO)C(O)C(O)C2O)CC2C(C)(C)C(O)CCC2(C)C1CC/C(C)=C\COC(=O)CC(=O)O (stereo not given)
inactive: Potency (OV90) | Potency (PA-1) | Potency (SKOV3) | Potency (Tov-21-G) | Potency (Tov112D)

CC(C)(C)NC(=O)[C@H]1CC[C@H]2[C@@H]3CC[C@H]4NC(=O)CC[C@]4(C)[C@H]3CC[C@]12C
inactive: Potency (OV90) | Potency (PA-1) | Potency (SKOV3) | Potency (Tov-21-G) | Potency (Tov112D)

Cc1c(F)ccc(C(=O)Nc2cc([N+](=O)[O-])ccc2N2CCN(C)CC2)c1Cl
inactive: Potency (OV90) | Potency (PA-1) | Potency (SKOV3) | Potency (Tov-21-G) | Potency (Tov112D)

CC(=O)OC1C(=O)C2C3OCC4=C3[C@@](C)(CC[C@@H]4O)CC[C@]2(C)[C@H]1C(C)C (stereo not given in full)
inactive: Potency (OV90) | Potency (PA-1) | Potency (SKOV3) | Potency (Tov-21-G) | Potency (Tov112D)

CC1(C)Oc2ncnc(N)c2N=C1c1ccc(C23CCC(CC(=O)O)(CC2)CC3)cc1
inactive: Potency (OV90) | Potency (PA-1) | Potency (SKOV3) | Potency (Tov-21-G) | Potency (Tov112D)

O=C(CSc1nc2ccccc2c(=O)n1-c1ccccc1)Nc1ccc2c(c1)CCC2
inactive: Potency (OV90) | Potency (PA-1) | Potency (SKOV3) | Potency (Tov-21-G) | Potency (Tov112D)

O=C1c2ccc(Nc3ccc(F)cc3F)cc2CCc2ccc(OCC(O)CO)cc21 (stereo not given)
inactive: Potency (OV90) | Potency (PA-1) | Potency (SKOV3) | Potency (Tov-21-G) | Potency (Tov112D)

O=C(Nc1ccccc1C(=O)NC1CCCCNC1=O)c1cc2ccccc2s1 (stereo not given)
inactive: Potency (OV90) | Potency (PA-1) | Potency (SKOV3) | Potency (Tov-21-G) | Potency (Tov112D)

CNc1cc2[nH]c(=O)n(-c3ccc(NC(=O)NS(=O)(=O)c4ccc(Cl)s4)cc3)c(=O)c2cc1F
inactive: Potency (OV90) | Potency (PA-1) | Potency (SKOV3) | Potency (Tov-21-G) | Potency (Tov112D)

OC(CC1c2ccccc2-c2cncn21)C1CCCCC1 (stereo not given)
inactive: Potency (OV90) | Potency (PA-1) | Potency (SKOV3) | Potency (Tov-21-G) | Potency (Tov112D)

COc1cc(N(C)CCN(C)C)c(N)cc1Nc1nccc(-c2cn(C)c3ccccc23)n1
inactive: Potency (OV90) | Potency (PA-1) | Potency (SKOV3) | Potency (Tov-21-G) | Potency (Tov112D)

CC1=C(C(=O)Nc2cc(Cl)ccc2Cl)C(c2ccco2)C2=C(CCCC2=O)N1 (stereo not given)
inactive: Potency (OV90) | Potency (PA-1) | Potency (SKOV3) | Potency (Tov-21-G) | Potency (Tov112D)
